Experimental data as given in PubChem BioAssay.
The source made the active and inactive calls. Cut-off read from the data, not from the text of the source, unless noted: active = nuclear beta-catenin stimulation mostly above about 4.2% (no sharp cut-off); inactive = mostly below about 10%.

Legend:
[1] = Wnt pathway potentiators raising nuclear beta-catenin – imaging, WNT3A-conditioned medium, mouse C2C12, NPC library, primary screen (AID 1117326); conditions: stronger effect = higher value; note: reference of the scale not given here
[2] = stimulators of insulin release from INS-1E, primary screen, cell-based, 5 mM glucose, NPC library (AID 1117329;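 active = compound raises insulin release from rat beta cells at 5 mM glucose, no numeric limit stated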; note: reference of the scale not given here); conditions: rat INS-1E insulin secretion, at 10 µM, stronger effect = higher value
[3] = growth inhibition of GSK3B-pretreated HCT116 cells – cell-based, CellTiter-Glo, 0.2 to 20 µM (AID 1117336;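 active = compounds lowering colon cancer cell viability after pretreatment blocking the GSK3B kinase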); conditions: HCT116 viability after GSK3B inhibitor, at 20 µM, stronger effect = higher value
[4] = inhibition of endothelial tube formation, primary screen, imaging, VEGF stimulated, CD31 staining, tube area, NPC library (AID 1117340;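 active = compound that reduces growth-factor-driven endothelial tube area in a mixed cell culture, no cutoff stated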); conditions: VEGF-stimulated ADSC/ECFC co-culture, at 10 µM, stronger effect = higher value
[5] = GLP1 release stimulators, primary, NCI-H716, NPC library (AID 1117341;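 active = compound raises GLP1 secretion from the human gut endocrine cells, with no numeric limit stated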; note: reference of the scale not given here); conditions: NCI-H716 cells, at 10 µM, stronger effect = higher value
[6] = HCT116 colon cancer cell growth inhibition, primary screen, CellTiter-Glo luminescence, NPC library (AID 1117342;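 active = compounds that lower survival of HCT116 colon cancer cells in the luminescence readout, no numeric limit stated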); conditions: at 20 µM (top of the series)
[7] = reduced SW480 viability measured with CellTiter-Glo, NPC library, primary (AID 1117343;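 active = compounds that lower viability of the colon cancer cells in the luminescence readout, with no numeric limit stated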); conditions: CellTiter-Glo luminescence; at 20 µM (top of the series)
[8] = NPC library primary testing for decreased DLD-1 cell viability via CellTiter-Glo (AID 1117346;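 active = compounds that lower survival of DLD-1 colon cancer cells in the luminescence readout, no cutoff given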); conditions: DLD-1 viability, CellTiter-Glo luminescence; at 20 µM (top of the series)

CCCCC(CC)CNC(=O)CC(C)OC(=O)CCC(=O)O (centres undefined)
inactive: nuclear beta-catenin stimulation ([1]; at 10 µM) -1.8% | insulin secretion stimulation [2] 4% | viability decrease [3] -11.7% | tube area decrease [4] 0.6% | GLP1 secretion stimulation [5] -1% | inhibition of viability [6] 4.5% | viability decrease (inhibition) [7] 4.5% | viability decrease (inhibition) [8] -7.8%
-0.8%: nuclear beta-catenin stimulation ([1]; stimulation, at 2 µM)

Cc1cc(O)c(C)c(C)c1O
-0.4%: nuclear beta-catenin stimulation ([1]; stimulation, at 2 µM)
inactive: nuclear beta-catenin stimulation ([1]; at 10 µM) 2.1% | insulin secretion stimulation [2] 1.3% | viability decrease [3] 4.5% | tube area decrease [4] -1.3% | GLP1 secretion stimulation [5] -0.5% | inhibition of viability [6] -1.8% | viability decrease (inhibition) [7] -15.7% | viability decrease (inhibition) [8] -26.1%

CC(C)(C)C(=O)NCCCC(=O)O
inactive: nuclear beta-catenin stimulation ([1]; at 10 µM) -1.1% | insulin secretion stimulation [2] 2.7% | viability decrease [3] -7.9% | tube area decrease [4] 2% | GLP1 secretion stimulation [5] -3.9% | inhibition of viability [6] -1.1% | viability decrease (inhibition) [7] -0.2% | viability decrease (inhibition) [8] -16.7%
2.4%: nuclear beta-catenin stimulation ([1]; stimulation, at 2 µM)

CC(O)CCCCn1c(=O)c2c(ncn2C)n(C)c1=O (centres undefined)
inactive: nuclear beta-catenin stimulation ([1]; at 10 µM) -0.6% | insulin secretion stimulation [2] 3.75% | viability decrease [3] 15.3% | tube area decrease [4] -9.4% | GLP1 secretion stimulation [5] -3.4% | inhibition of viability [6] 0.8% | viability decrease (inhibition) [7] 3.8% | viability decrease (inhibition) [8] 6.4%
3.3%: nuclear beta-catenin stimulation ([1]; stimulation, at 2 µM)

CC(C)(C)c1nnc(NS(=O)(=O)c2ccccc2)s1
active: insulin secretion stimulation [2] 33.5%
inactive: nuclear beta-catenin stimulation ([1]; at 10 µM) 0.7% | viability decrease [3] -0.1% | tube area decrease [4] 17.7% | GLP1 secretion stimulation [5] -0.5% | inhibition of viability [6] -5.8% | viability decrease (inhibition) [7] -1.2% | viability decrease (inhibition) [8] -7%
1.5%: nuclear beta-catenin stimulation ([1]; stimulation, at 2 µM)

CCc1cc(S(=O)(=O)O)c2cc(C(C)C)cccc1-2
inactive: nuclear beta-catenin stimulation ([1]; at 10 µM) -0.2% | insulin secretion stimulation [2] 0.1% | viability decrease [3] -5.3% | tube area decrease [4] -12.6% | GLP1 secretion stimulation [5] -20.6% | inhibition of viability [6] 1.1% | viability decrease (inhibition) [7] -19% | viability decrease (inhibition) [8] -14.2%
-2.2%: nuclear beta-catenin stimulation ([1]; stimulation, at 2 µM)

COC(=O)c1ccccc1C(=O)c1ccc(OCCN2CCCCC2)cc1
0.7%: nuclear beta-catenin stimulation ([1]; stimulation, at 2 µM)
inactive: nuclear beta-catenin stimulation ([1]; at 10 µM) 0.4% | insulin secretion stimulation [2] 0.95% | viability decrease [3] 26.9% | tube area decrease [4] -5.8% | GLP1 secretion stimulation [5] 3.5% | inhibition of viability [6] 39.7% | viability decrease (inhibition) [7] 15.8% | viability decrease (inhibition) [8] 39.7%

CC12CCC(C[N+](C)(CCC[N+](C)(C)C)C1)C2(C)C (centres undefined)
0%: nuclear beta-catenin stimulation ([1]; stimulation, at 2 µM)
inactive: nuclear beta-catenin stimulation ([1]; at 10 µM) -0.5% | insulin secretion stimulation [2] -2.5% | viability decrease [3] -7.9% | tube area decrease [4] -11.3% | GLP1 secretion stimulation [5] -3.2% | inhibition of viability [6] -7.3% | viability decrease (inhibition) [7] 7.3% | viability decrease (inhibition) [8] -4%

C[C@H](CN1CCCC1)C(=O)c1ccc(C(F)(F)F)cc1
inactive: nuclear beta-catenin stimulation ([1]; at 10 µM) 5.1% | insulin secretion stimulation [2] 8.3% | viability decrease [3] -5.5% | tube area decrease [4] -4% | GLP1 secretion stimulation [5] -0.4% | inhibition of viability [6] 7.8%
active: viability decrease (inhibition) [7] 73.8% | viability decrease (inhibition) [8] 68.1%
-1.9%: nuclear beta-catenin stimulation ([1]; stimulation, at 2 µM)

O=C(CCN1CCC(c2ccccc2)C1)c1ccc2c(c1)OCCO2 (centres undefined)
active: tube area decrease [4] 17% | viability decrease (inhibition) [7] 158% | viability decrease (inhibition) [8] 101%
0.5%: nuclear beta-catenin stimulation ([1]; stimulation, at 2 µM)
inactive: nuclear beta-catenin stimulation ([1]; at 10 µM) 12.8% | insulin secretion stimulation [2] 0% | viability decrease [3] 11.6% | GLP1 secretion stimulation [5] 1.4% | inhibition of viability [6] -10.2%

CCC(=O)O
1.3%: nuclear beta-catenin stimulation ([1]; stimulation, at 2 µM)
inactive: nuclear beta-catenin stimulation ([1]; at 10 µM) -0.6% | insulin secretion stimulation [2] 3.2% | viability decrease [3] -1.2% | tube area decrease [4] -25.7% | GLP1 secretion stimulation [5] -3% | inhibition of viability [6] 3.7% | viability decrease (inhibition) [7] -0.5% | viability decrease (inhibition) [8] 3.7%

CCCCCC[C@@H](CCC)C(=O)O
inactive: nuclear beta-catenin stimulation ([1]; at 10 µM) -0.3% | insulin secretion stimulation [2] 0.3% | viability decrease [3] 1.2% | tube area decrease [4] -29.5% | GLP1 secretion stimulation [5] 3.5% | inhibition of viability [6] 17.7% | viability decrease (inhibition) [7] 14% | viability decrease (inhibition) [8] 16.9%
-0.9%: nuclear beta-catenin stimulation ([1]; stimulation, at 2 µM)

CN1[C@@H]2CC[C@H]1CC(NC(=O)n1c(=O)[nH]c3ccccc31)C2 (some centres undefined)
1%: nuclear beta-catenin stimulation ([1]; stimulation, at 2 µM)
inactive: nuclear beta-catenin stimulation ([1]; at 10 µM) 1.7% | insulin secretion stimulation [2] 0.4% | viability decrease [3] -2.9% | tube area decrease [4] -4.6% | GLP1 secretion stimulation [5] 2.8% | inhibition of viability [6] 23.7% | viability decrease (inhibition) [7] 5.3% | viability decrease (inhibition) [8] -7.7%

NCCC(=O)[N-][C@@H](Cc1cnc[nH]1)C(=O)O.[Zn]
inactive: nuclear beta-catenin stimulation ([1]; at 10 µM) -0.4% | insulin secretion stimulation [2] -0.8% | viability decrease [3] -1.2% | tube area decrease [4] 9.1% | GLP1 secretion stimulation [5] 1.7% | inhibition of viability [6] -12.4% | viability decrease (inhibition) [7] -14.8% | viability decrease (inhibition) [8] 5.9%
-0.2%: nuclear beta-catenin stimulation ([1]; stimulation, at 2 µM)

C[C@@]12CCC[C@H]1[C@@H]1CC[C@H]3C[C@@H](O)CC[C@]3(C)[C@H]1CC2
active: viability decrease [3] 65.4% | viability decrease (inhibition) [7] 121% | viability decrease (inhibition) [8] 103%
-0.1%: nuclear beta-catenin stimulation ([1]; stimulation, at 2 µM)
inactive: nuclear beta-catenin stimulation ([1]; at 10 µM) 3% | insulin secretion stimulation [2] -1% | tube area decrease [4] -28.4% | GLP1 secretion stimulation [5] 4% | inhibition of viability [6] -11.6%

C[N+](C)(CCOc1ccccc1)Cc1cccs1
inactive: nuclear beta-catenin stimulation ([1]; at 10 µM) -0.3% | insulin secretion stimulation [2] 2.65% | viability decrease [3] 22.9% | tube area decrease [4] -14.7% | GLP1 secretion stimulation [5] -1.6% | inhibition of viability [6] 27.5% | viability decrease (inhibition) [7] -11.3% | viability decrease (inhibition) [8] 1.8%
1.1%: nuclear beta-catenin stimulation ([1]; stimulation, at 2 µM)
